Hits are enriched below; roughly 4.5% of the tested compounds scored in any of these assays.
Mtb FBA inh = inhibitors of M. tuberculosis fructose-bisphosphate aldolase; P9WQA3; 360,000 tested, 2.3% active; AID 588726; inhibition, % at 1 µM; purified M. tuberculosis FBA, fluorescence read-out; in the data active means inhibition above about 27%
Target sequence (P9WQA3 whole entry, looked up): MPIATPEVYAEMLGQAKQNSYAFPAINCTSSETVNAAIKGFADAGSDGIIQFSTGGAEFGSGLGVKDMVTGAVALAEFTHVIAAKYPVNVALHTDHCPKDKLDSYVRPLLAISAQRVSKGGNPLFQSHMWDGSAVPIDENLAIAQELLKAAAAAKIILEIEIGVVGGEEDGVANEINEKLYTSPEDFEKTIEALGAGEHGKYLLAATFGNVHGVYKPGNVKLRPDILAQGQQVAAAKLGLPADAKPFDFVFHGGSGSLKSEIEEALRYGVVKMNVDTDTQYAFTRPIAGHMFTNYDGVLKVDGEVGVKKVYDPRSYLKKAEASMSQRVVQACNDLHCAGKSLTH
PrPC surface inh = reduces human prion protein on the cell surface; P04156; cell surface PrPC, TR-FRET read-out; inhibition, % at 13.8 µM; 370,000 tested, 0.43% active; AID 720596; in the data active means inhibition above about 24%
PrP UTR inh = inhibition of PrP 5' UTR reporter expression; cell-based PrP 5' UTR mRNA reporter, plate reader; inhibition, % (concentration not given with the values); 340,000 tested, 0.35% active; AID 488862; in the data active means inhibition above about 52%
PfHsp40 yeast = rescue of PfHsp40-mediated yeast toxicity. AID 504582. 340,000 tested, 0.68% active. S. cerevisiae expressing PfHsp40, growth rescue, ATP luminescence. growth rescue, % at 12.5 µM; in the data active means growth rescue above about 28%, passing the limit was not always enough;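 further: yeast W303a lacking pdr1 and pdr3 grown in galactose medium; growth measured after three days at 30 °C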
GDH-TPI counter = counter-screen for M. tuberculosis FBA inhibitors: GDH-TPI coupled enzymes; AID 588335; 360,000 tested, 1.2% active; GDH-TPI coupled enzyme counterscreen, NADH absorbance; inhibition, % at 4.8 µM; in the data active means inhibition above about 30%
BJeLR lethal = BJeLR cell viability loss | AID 1554 | 300,000 tested, 0.17% active | inhibition, % (no concentration beside the values) | BJeLR (HRASV12) viability, CellTiter-Glo ATP luminescence, 48 h; in the data active means inhibition above about 50%
Hits are given with their value; n = inactive; x = no result given; + = active, no number.

SMILES	Mtb FBA inh	PrPC surface inh	PrP UTR inh	PfHsp40 yeast	GDH-TPI counter	BJeLR lethal
COc1ccccc1Oc1c(C)oc2c(CN3CCOCC3)c(O)ccc2c1=O	181	n	n	n	n	n
CC(=O)c1ccc(NS(=O)(=O)c2ccc(N/C=C/C(=O)c3ccc(F)cc3)cc2)cc1	n	n	n	n	60.8	n
CCOC(=O)COc1ccc(C(C)c2ccc(NC(=O)OC(C)(C)C)cc2)cc1 (stereo unspecified)	x	n	x	x	x	x
COc1ccccc1/C=C1\SC(=S)N(NS(=O)(=O)c2ccc(C)cc2)C1=O	n	n	n	32	n	n
O=S1(=O)c2ccc(N3CCCC3)cc2Oc2ccccc2CN1Cc1cn(Cc2ccccc2C(F)(F)F)nn1	x	n	x	x	x	x
Cc1cc(N=Nc2ccccc2C(=O)O)c(C)c(C)c1O	n	n	n	149.8	n	n
CCOC(=O)CNc1c(-c2ccc(OC)cc2)nc2ccc(Cl)cn12	n	n	n	n	n	n
COC(=O)C[C@@H]1C=C[C@@H](NC(=O)c2ccccc2F)[C@@H](CO)O1	x	n	x	x	x	x
COc1ccc(C(C(=O)N(C)C2CCCC2)N(Cc2ccc(F)cc2)C(=O)c2csc3ccc(Cl)cc23)cc1OC (stereo unspecified)	x	n	x	x	x	x
CC(C)N1CCCCC(NC(=O)c2ccc(F)c(F)c2)C1=O (stereo unspecified)	x	n	x	x	x	x
CCCNC(=O)/C(C#N)=C1\N=C(NC(=O)c2ccco2)c2ccccc21	n	n	n	n	35.4	n
CC(C)N1CCC(=NNC(=O)c2ccccc2[N+](=O)[O-])CC1	+	n	n	n	n	n
CCC(NC(=O)c1ccc2c(ccn2Cc2cccc(-c3ccc(C(=O)O)cc3)c2)c1)c1ccccc1 (stereo unspecified)	x	n	x	x	x	x
COc1ccc2[nH]c3c(NCCCN4CCCC4=O)ncnc3c2c1	152.0	n	n	n	n	n
Cc1cc(OC(C)C(=O)N2CCN(c3ccccc3)CC2)c2c(C)c(C)c(=O)oc2c1 (stereo unspecified)	n	n	n	n	n	n
Cc1ccc(C)c(NC(=S)NNC(=O)c2cc3c(s2)CCC(C)C3)c1 (stereo unspecified)	n	n	n	n	n	n
CCN(CC)S(=O)(=O)c1ccc(N2CCCCC2)c(NC(=O)/C=C/c2ccc(OC)c(OC)c2)c1	n	n	n	n	n	n
COc1ccc(Cn2ccc3ccc(-c4ccc5ccn(C(=O)c6cccc(OC)c6)c5c4)cc32)cc1	x	n	x	x	x	x
CCOc1ccc(-c2[nH]ncc2Oc2cccc(OC)c2)c(O)c1	n	n	n	336	n	n
CCn1c2ccccc2c2cc(C=Nn3c(-c4ccccn4)n[nH]c3=S)ccc21	x	n	x	x	x	x
CC(=O)Oc1ccc2c(=O)c(/C=N/c3cc(=O)[nH]c(=S)[nH]3)coc2c1	n	n	n	n	54.4	n
CCN(CC)C(=O)COc1ccc(-c2nnc(Nc3ccc(OC)c(C(=O)NC)c3)c3ccccc23)cc1	n	n	n	n	45.6	n
Cc1ccc(CN2C(=O)CCC2C(=O)NC(C)C)cc1 (stereo unspecified)	n	n	n	78	n	n
CC(=O)CC[C@H]1CC[C@]2(CCCN(S(=O)(=O)c3ccccc3)C2)O1	x	n	x	x	x	x
CC(C)c1ccc(/C=N/NC(=O)c2cccc(S(=O)(=O)N3CCOCC3)c2)cc1	n	n	n	n	n	n
SMILES	Mtb FBA inh	PrPC surface inh	PrP UTR inh	PfHsp40 yeast	GDH-TPI counter	BJeLR lethal
Nc1ccc(-c2nc3c(ccc4ccccc43)[nH]2)cc1	+	n	n	n	42	n
Cc1c(Cl)cccc1NC(=O)CC1NCCNC1=O (stereo unspecified)	+	n	n	n	n	n
COc1ccccc1CNC(=O)C(=O)c1cn(CC(=O)N2CCCC2)c2ccccc12	n	n	n	n	n	n
CCN(C(=O)c1cc2c(=O)n3ccccc3nc2n1CCCOC)C1CCCCC1	118	n	n	n	n	n
CC(C)c1nn2c(=O)cc(COc3cccc(NC(=O)c4ccco4)c3)nc2s1	n	n	n	n	n	n
CC(C)N1CCCCC(NC(=O)c2c(F)cccc2F)C1=O (stereo unspecified)	x	n	x	x	x	x
CC(C)(C)C(=O)C(Oc1ccc(Cl)cc1)n1cncn1 (stereo unspecified)	n	n	n	397	n	x
Cc1cc(C)nc(SCc2cc(=O)c(OC(=O)c3ccc(S(=O)(=O)N(C)C)cc3)co2)n1	n	n	n	90.3	n	n
O=C(Nc1ccc(N2CCOCC2)cc1)c1cc2c(s1)CCCC2	n	n	n	n	n	n
COc1ccc(/C=N/NC(=O)c2c(C)nc3ccccn23)cc1[N+](=O)[O-]	n	n	n	n	37.5	n
CCC(NC(=O)Cc1c(C)c2cc3c(cc2oc1=O)OC(C)(C)CC3)C(=O)O (stereo unspecified)	+	n	n	n	n	n
CNC(=O)C[C@@H]1CC[C@@H]2[C@H](COc3ccc(NC(=O)c4cccc(F)c4)cc3C(=O)N2C)O1	x	n	x	x	x	x
CN(C)C(=O)COC(=O)c1cc(Cl)cc(Cl)c1N	127	n	n	n	n	n
CCNc1nc(NCC)nc(N/N=C/c2ccc(N(C)C)cc2)n1	n	n	n	n	38	n
COc1cccc(/C=N/Nc2nn3cnnc3c3ccccc23)c1O	n	n	n	n	32	n
FCCCOc1ccc(-c2ccnc3ncnn23)cc1	+	n	n	n	n	n
CCOCCCn1c(=NC(=O)c2ccc(OC)c(OC)c2)c(C#N)cc2c(=O)n3cccc(C)c3nc21	x	x	x	x	x	n
O=C(N/N=C/c1ccc(Cl)s1)c1ccccc1[N+](=O)[O-]	n	n	n	n	31	n
Cc1cc(C)cc(N(CC(=O)NC2CCC(C)CC2)S(=O)(=O)c2ccccc2)c1 (stereo unspecified)	x	n	x	x	x	x
COc1cc(O)c([C@@H](CC(=O)N2CC(C)CC(C)C2)c2ccc3c(c2)OCO3)c(OC)c1 (stereo partly specified)	x	n	x	x	x	x
COC(=O)c1[nH]c2ccc(C)cc2c1NC(=O)NC1CCCCC1	n	n	n	n	n	n
CC[C@H](CCCc1ccc(OC)cc1)CCC(=O)N1CCOCC1	x	n	x	x	x	x
O=C(c1cnn2c(C(F)(F)F)cc(-c3cccs3)nc12)N1CCCC1	n	n	n	n	n	n
COc1cccc(-c2cc(C(F)(F)F)c(C#N)c(=O)[nH]2)c1	+	n	n	n	n	n
CCOC(=O)C1(Cc2cccc(OC)c2)CCN(Cc2cccc(OC)c2O)CC1	n	n	n	n	n	n
COc1ccc(COc2cc(-c3cccc(OC)c3)nc3ccc(NC(=O)c4ccc(N(C)C)cc4)cc23)cc1	n	x	n	n	38	n
CC(Sc1ccc(Cl)cc1)C(=O)NCC(c1ccco1)N1CCCCC1 (stereo unspecified)	n	n	n	34.5	n	n
CC(=O)Nc1ccc2c(c1)Cc1c-2cc(Cl)c(NC(C)=O)c1Cl	n	n	n	n	n	x
CC1(C)CC(=O)C=C(Nc2ccccc2NC(=O)c2cccc(F)c2F)C1	x	n	x	x	x	x

Screening data: PubChem BioAssay, several laboratories
